Numbering of substitutions follows the chain as printed. The full ranking holds about 5,800 sequences; the median of “enrichment r” is about 0.68, and the highest 2% start at about 11. The entries come from a sample that favours the highest values as a whole.

Drawing on article PMC12136788, this text covers binding signal for 26 molecules.

The labels stand for the following.
B1: ENSG00000052841:stop:overlap|stop_codon|ENSG00000052841|stop_codon|NA|stop_codon (ssRNA)
RNA: GGGAGUUCUACAGUCCGACGAUCAGAACCGAAUCCAGACCAUCCAGUGUCACUUAAUGCUGAAGAAGGGACGGCGCUCUCCUUAGUGCACUUCUUCCUUCUCUCUUUCUCUUUACUCAUGCUCUAAAAAAAAAGAAUAAGAAACAACAGAGGAUUGAGCAUCA
B2: chr5:136174412:136174513:+|CDS|ENSG00000113658|unk|total|mutant (ssRNA)
RNA: GGGAGUUCUACAGUCCGACGAUCUAUGUUGGUGGAGAGGUGUAUGCGGAAUGCCUCAGUGACAGCAGCAUAUUUGUACAGAGCCGGAACUGCAACUUUCAUCAUGGCUUUCAUCCCACCACUGUCUGUAAGAUUCCCAGCAGCCAACAGAGGAUUGAGCAUCA
B3: chr8:116846039:116846140:-|3pUTR|ENSG00000164754|msi1|FALSE|bound_elsewhere (ssRNA)
RNA: GGGAGUUCUACAGUCCGACGAUCACAUUCAAUAUGAUGUGCCUGUAAACCAAGGAGUUUUCCCCGUUUGUAAAAAGACAUUGUAGAUAAUUGAAUGUUUGAUUUUAGAAAGGUCAUUAGUUUCUUGUUACACAUUUUGUUAGUCAACAGAGGAUUGAGCAUCA
B4: chr13:110149936:110150037:-|3pUTR|ENSG00000187498|msi1|FALSE|unique (ssRNA)
RNA: GGGAGUUCUACAGUCCGACGAUCUUCUUGUAUUAUAAUUAAUUUUCUACCCCCAGAGAUAAAUGUUUGUUUAUAUCACUGUCUAGCUGUUUCAAAAUUUAGGUCCCUUGGUCUGUACAAAUAAUAGCAAUGUAAAAAUGGUUUCAACAGAGGAUUGAGCAUCA
B5: chr12:98549999:98550103:+|3pUTR|ENSG00000120802|unk|total|mutant (ssRNA)
RNA: GGGAGUUCUACAGUCCGACGAUCUGUUUCCCAUACUGUUUUCAGCCUUUUGUUUAUAAUCCGAAAUUGUGAGAAGCUUCAUUCCGUGUUUAAAAAUGUGGGGAGAUAAAUCAGACUUAACAUGUAUGUAAGAUCAAUUCACUUCAACAGAGGAUUGAGCAUCA
B6: chr11:10797513:10797714:-|3pUTR|ENSG00000110321|msi1_unk|FALSE|overlapping (ssRNA)
RNA: GGGAGUUCUACAGUCCGACGAUCUUCUGCAUAAGGUUUUUUUGUAGUGUAAUGUCUUAAUCAUAGUCUACCAUCAAAUAUUUUAGGAGUAUCUUUAAUGUUUAGAUAGUAUAUUAGCAGCAUGCAAUAAUUACAUCAUAAGUUCAACAGAGGAUUGAGCAUCA
B7: chrX:129805617:129805718:-|3pUTR|ENSG00000188706|msi1|FALSE|unique (ssRNA)
RNA: GGGAGUUCUACAGUCCGACGAUCUCUUUUCCCAUUAGAUAUAUGUAAGUAGUUGUAGUAGAGAUAAUAAUUGACAUUUCUCGUAGACUACCCAGAAACUUUUUUAAUACCUGUGCCAUUCUCAAUAAGAAUUUAUGAGAUGCCCAACAGAGGAUUGAGCAUCA
B8: chr12:909583:909684:+|3pUTR|ENSG00000060237|unk|FALSE|bound_elsewhere (ssRNA)
RNA: GGGAGUUCUACAGUCCGACGAUCUAGCUCUGUCCUUUACUUAUUGAGACACUUUAACUUUUUCCUUUGUAUUUCCAUUGUAUUAGAUAAAUAAAUGUGAAUGUAAAAUUGUAUAAAUUACUGUACUUGAAUACUUCUGUUUCCCAACAGAGGAUUGAGCAUCA
B9: chr12:98549999:98550103:+|3pUTR|ENSG00000120802|unk|FALSE|unique (ssRNA)
RNA: B5 RNA with C60U, C61A, C83U, C84A
B10: chr2:24000049:24000165:+|3pUTR|ENSG00000173960|unk|FALSE|unique (ssRNA)
RNA: GGGAGUUCUACAGUCCGACGAUCGUAGCAUAUGACUGGAAACUAUAUUCAGUGCACUUUCUCCAAAAGACUACCCAGAAAAAUAGACUUAUUUUCAAAUACCAGUUAUCAAGAUAUAUUAAAUAGCUGUAUUGUUUAGAAUCUCAACAGAGGAUUGAGCAUCA
B11: chr6:57184343:57184440:+|3pUTR|ENSG00000112208|msi1_unk|FALSE|overlapping (ssRNA)
RNA: GGGAGUUCUACAGUCCGACGAUCUCUUCAGUUUUGUGAAUAACAAAACUAGCAAUAUUUUAAUUAUCUAUCUAGAGAUUUUUUAGAUUGAAUUCUUGUCUUGUACUAGGAUCUAGCAUAUUUCACUAUUCUGUGGAUGAAUACCAACAGAGGAUUGAGCAUCA
B12: chr22:43879677:43880794:-|three_prime_utr|ENSG00000100341|control|control|control (ssRNA)
RNA: GGGAGUUCUACAGUCCGACGAUCGAGAAAGGAGGACAGCCACAGAGACACAUGUCUUACUUUCAGAAUUUCCACGGGGGGACUAGGAGGGCAGCAUUGCUGGGGAGAGGGGCUCCUGUUCUGCCGUGGAGCUGCCCACGGAGCCAACAGAGGAUUGAGCAUCA
B13: chr3:115809552:115809653:-|3pUTR|ENSG00000185565|unk|total|mutant (ssRNA)
RNA: GGGAGUUCUACAGUCCGACGAUCCUCCCUCACCUCUCCUCACCUCCACCCCCUCCCCAGAGCACCCGUCAUGCCGCAAAUGCCCGGAAGUGCCAUUUUCAUUUUCUCCACUGUGCGUGUGUGCUCAAGUCUUUCGCUCUCACGCAACAGAGGAUUGAGCAUCA
B14: chr4:145760401:145760502:-|3pUTR|ENSG00000151612|unk|FALSE|unique (ssRNA)
RNA: GGGAGUUCUACAGUCCGACGAUCUCCGUACUUUUCUCUGAAAGGAAUCUUGUCUUGUUAAACCCUAAAGAGAGUGUCCUUAAUAGCAAUCAGCACUUGUAAGCUUAUAUACUGGUGCAUUUGGUUUUCUGUUGGGUGAAUGCGCAACAGAGGAUUGAGCAUCA
B15: chr4:48579112:48579224:-|CDS|ENSG00000075539|unk|FALSE|bound_elsewhere (ssRNA)
RNA: GGGAGUUCUACAGUCCGACGAUCCUCUAUUGCCCUAGCUCGAUAGAUUUACAAACUUUAGCAGAAUGGAACUCUUCUCCUAUUAGCCACCAGUUUGAUGUGAUUAGUCCAUCACAUAUAUGGAUAUUUGCACAUGUGACCCAACAACAGAGGAUUGAGCAUCA
B16: chr19:12699869:12699961:-|3pUTR|ENSG00000105576|msi1_unk|FALSE|overlapping (ssRNA)
RNA: GGGAGUUCUACAGUCCGACGAUCGAGGGUGGGGGUGUAGUUACUUCCCAGUUGGCCAGAAAACUGGGCCUUGCAGACCCCCUUAGCAUUUUUUCCCUUUUUUUCCUUCCCUGCUUUCUACUUCUUUGGGGAGCCCCUUGUGUUCAACAGAGGAUUGAGCAUCA
B17: chr17:27756765:27757353:-|three_prime_utr|ENSG00000007171|control|control|control (ssRNA)
RNA: GGGAGUUCUACAGUCCGACGAUCCAAGUCUUAUUUCCUCAACGUUGCUCCCCAUCAAGCCCUUUACUUGACCUCCUAACAAGUAGCACCCUGGAUUGAUCGGAGCCUCCUCUCUCAAACUGGGGCCUCCCUGGUCCCUUGGAGCAACAGAGGAUUGAGCAUCA
B18: chr17:49053040:49053141:+|3pUTR|ENSG00000159217|unk|FALSE|unique (ssRNA)
RNA: GGGAGUUCUACAGUCCGACGAUCCUCAGCUCCUGUGAGGGGUCUGGUUAGGAGAGAGCCAUUUUUAAGGACAGGGAGUUUUAUAGCCCUUUUCUACUUUCCUCCCCUCCUCCCAGUCCUUAUCAAUCUUUUUUCCUUUUUCCUCAACAGAGGAUUGAGCAUCA
B19: chr19:3536616:3536717:+|3pUTR|ENSG00000105325|msi1|total|mutant (ssRNA)
RNA: GGGAGUUCUACAGUCCGACGAUCACCGCCGCAGGGCCAGGCGGACGGCGUGAGGUUUGUGUUGGGGCUGGUUCUGCCCAUGCCCGGGGGUGGGGGAGCUCCCAGGACAGACCAGCCUUGUUUCUCAUGUAAUGCAGUGACGCUCAACAGAGGAUUGAGCAUCA
B20: chr20:63933867:63933968:+|3pUTR|ENSG00000101152|msi1|FALSE|unique (ssRNA)
RNA: GGGAGUUCUACAGUCCGACGAUCAUCAGAGUGGGCCCCUUGCCAGGUGGCUUUUCAGUUACAGAGUCCAGUGGACCAUUUUGUAGAACCAUGCAGCUCCCUGCGGAAGGUGGGGUAGGGUGGGAAAGAGGAGCAGGUCUGGAGCAACAGAGGAUUGAGCAUCA
B21: chr17:50110931:50111032:+|3pUTR|ENSG00000005882|unk|FALSE|unique (ssRNA)
RNA: GGGAGUUCUACAGUCCGACGAUCUGUGCCCAGACAUGUGUGCUCAGGGUGGCUUUCUCCCUAGGACCUUCUGUGUAUAUAGUUAGUUUUAUAACCCUGAAUGCCCCCACCCUUCCCCUAAGCACACAGGGGUUAAAGCUGUGUCAACAGAGGAUUGAGCAUCA
B22: chr15:74955373:74955475:-|3pUTR|ENSG00000178718|unk|FALSE|unique (ssRNA)
RNA: GGGAGUUCUACAGUCCGACGAUCGGACAGUUUUCCUUUCUAGUUUUCUUUCCCCUGCUUCAGAGGAGCAUCUCUGAGGGUUCUAGCUCUUUUAACACCCCUUUUCCCCCUGCUGGCCCAGAGGGAGACCCAGGACUGAACUCUCAACAGAGGAUUGAGCAUCA
B23: chr11:2944997:2945113:-|3pUTR|ENSG00000205531|unk|FALSE|unique (ssRNA)
RNA: GGGAGUUCUACAGUCCGACGAUCCUGUGUAGAGUAGGGCCCUGUUCUCCUUAGGAUGUUGCUUCUUGAUUUUUUUUUUUUUUUAGGGGUGGGUCAGGGUUGUGACACACCAGCCCAGGUGAGAGCUGCUGCGGGUCACCUCAUCAACAGAGGAUUGAGCAUCA
B24: chr12:56205560:56205676:-|3pUTR|ENSG00000181852|unk|FALSE|unique (ssRNA)
RNA: GGGAGUUCUACAGUCCGACGAUCCUCUUGUGGCACAGGCCAUAAUUGUUCCAUAGACCCCUCUCUAGCCCUGUGACUGUAGUUAGUUACUUUGAUAAUUUUCUUUGGCCAUUGUUUGUUUAUAUUUCACAAACUCCACCUACUCAACAGAGGAUUGAGCAUCA
B25: chr1:160214333:160214525:+|3pUTR|ENSG00000162734|msi1|FALSE|unique (ssRNA)
RNA: GGGAGUUCUACAGUCCGACGAUCCUACAGUGUUUUCCUUUGCACCGAUCCCCACCCCAAUUCAAUCCCGGAAGGGACUUACUUAGGAAACCCUUCUUUACUAGAUAUCCUGGCCCCCUGGGCUUGUGAACACCUCCUAGCCACCAACAGAGGAUUGAGCAUCA
B26: chr12:53210768:53210868:-|3pUTR|ENSG00000172819|msi1_unk|FALSE|overlapping (ssRNA)
RNA: GGGAGUUCUACAGUCCGACGAUCAGGGGGGAUGCUGCUUAGCUGAUCCCGCCCUGACCCAGAGGAAGCCUCUAUUUAUUUAUUAGCUUUUGUUUACACCGUGGAAUUGACCCCUUCCUCCAGGGGUCUUGGGUGGGGGAGCCCCAACAGAGGAUUGAGCAUCA

This assay deals with T1, UNK ZnF1-6 (called full-length) (human, UniProt Q9C0B0 30-357).
T1 sequence: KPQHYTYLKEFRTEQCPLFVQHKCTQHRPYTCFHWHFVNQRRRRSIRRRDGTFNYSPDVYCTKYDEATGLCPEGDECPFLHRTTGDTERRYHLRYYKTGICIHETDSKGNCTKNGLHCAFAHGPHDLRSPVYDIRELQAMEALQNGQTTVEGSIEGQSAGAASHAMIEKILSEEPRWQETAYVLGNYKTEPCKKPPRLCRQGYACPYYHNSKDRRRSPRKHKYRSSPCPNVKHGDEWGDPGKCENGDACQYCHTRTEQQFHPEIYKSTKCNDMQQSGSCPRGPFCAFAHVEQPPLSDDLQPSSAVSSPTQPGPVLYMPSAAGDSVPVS
The assay is described as follows: nsRBNS (natural sequence RNA bind-n-seq); RBNS binding buffer (assumed for nsRBNS): 25 mM Tris pH 7.5, 150 mM KCl, 3 mM MgCl2, 0.01% Triton X-100, 500 ug/ml BSA, 20 U/ml SUPERase-In, 4 C; UNK is unkempt and MSI1 is Musashi-1; names of the RNAs are library labels; protein concentration not given here; high values mean tight binding.
The molecule B1 showed a binding signal of 0.995 enrichment R. B2 had a binding signal of 0.849 enrichment R. Consider B3, for which the binding signal amounted to 5.22 enrichment R. B4: the binding signal came to 119 enrichment R. Then B5, with 0.419 enrichment R; and B6, with 1.96 enrichment R; and B7, with 101 enrichment R. In turn, B8 returned a binding signal of 12.7 enrichment R.

Molecule B9 came in with a binding signal of 6.12 enrichment R. Molecule B10 displayed a binding signal of 3.33 enrichment R. The molecule B11 yielded a binding signal of 6.31 enrichment R.

In turn, B12 registered a binding signal of 1.05 enrichment R. On to B13, for which the binding signal is 1.88 enrichment R. Take B14: the binding signal worked out at 0.364 enrichment R. With B15, the binding signal stood at 1.85 enrichment R.

With B16, the binding signal worked out at 15.5 enrichment R. On to B17, for which the binding signal came to 0.605 enrichment R. The molecule B18 gave a binding signal of 3.9 enrichment R. Turning to B19, the binding signal stood at 0.79 enrichment R.

B20 displayed a binding signal of 1.29 enrichment R. Consider B21, for which the binding signal is 6.79 enrichment R. In turn, B22 came in with a binding signal of 10.8 enrichment R.

Turning to B23, the binding signal was determined as 22 enrichment R.

On to B24, for which the binding signal was determined as 33.5 enrichment R. With B25, the binding signal turned out to be 2.33 enrichment R. With B26, the binding signal came out at 2.83 enrichment R.
